Data as given in PubChem BioAssay AID1222 (Sanford-Burnham Center for Chemical Genomics, 2008).
The whole screen tested about 190,000 compounds, of which fewer than 10 were called active. These entries were drawn from the full list. Measured potencies and affinities stand elsewhere. A number with no mark means an inactive call.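 The calls were made as follows: active = EC50 below 50 µM in the dose-response confirmation; inactive = the rest.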

Assay: rescue of cells from ER stress-induced death, primary screen, 384-well, CSM14.1, thapsigargin, ATP luminescence (AID 1222);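 also: death triggered by thapsigargin at about 15 µM added after 2 h compound pretreatment; cell ATP read after overnight thapsigargin exposure of roughly 18 to 22 hours; reference of the scale not given here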
Conditions: CSM14.1 thapsigargin-induced death rescue, at 20 µM, active compounds read high

| SMILES | cellular ATP content (survival) [%] |
| --- | --- |
| O=C(NCC1CC1)[C@@H]1C[C@H]1[C@@H](NP(=O)(c1ccccc1)c1ccccc1)c1ccccc1 | -1.2 |
| CC(=O)c1ccc(OCCCN2CCCCC2)cc1 | -1.3 |
| O=C(COC(=O)c1cc(Br)ccc1O)Nc1cc(S(=O)(=O)N2CCCC2)ccc1Cl | -0.8 |
| O=C(NCCCN1CCCC1)c1cc2c(Cl)nc3ccccc3c2s1 | -12 |
| CC(=O)Cn1c(N2CCC(Cc3ccccc3)CC2)nc2c1c(=O)[nH]c(=O)n2C | -1.8 |
| CCn1c(SCc2ccccc2Cl)nc2nc3c(cc2c1=O)CCCC3 | -4.7 |
| CC(=O)Nc1ccc(OCc2cccc([N+](=O)[O-])c2)cc1 | 1.1 |
| O=C(CSc1nc2ccccc2[nH]1)Nc1nc(-c2cccc(Br)c2)cs1 | -3.8 |
| CCOC(=O)C1CCN(C(=O)CCS(=O)(=O)c2ccc3c(c2)CC(C)N3C(=O)CC)CC1 (centres undefined) | 0.4 |
| Cc1ccc(C)c(N2CCN(C(=O)CN(C)S(=O)(=O)c3cnc[nH]3)CC2)c1 | -1.7 |
| O=C(NCCO)c1cccc2c1C(=O)c1ccccc1-2 | -1.3 |
| Cc1[nH]c2ccccc2c1C(=O)COC(=O)Cn1c(C(F)(F)F)nc2ccccc21 | 0.2 |
| Cc1ccc(CNS(=O)(=O)/C=C/c2ccc3c(c2)OCO3)cc1 | -2.2 |
| CC(=O)Nc1ccccc1C(=O)N1CCN(c2cccc(C)c2C)CC1 | -1.4 |
| O=C(NCc1ccccn1)C1CC(c2ccc(F)cc2)=NO1 (centres undefined) | -1 |
| CSc1nccc(N2CCN(c3ccc(F)cc3)CC2)n1 | 5.7 |
| Cc1ccc(NC(=O)c2ccc(OC(=S)N3CCOCC3)cc2)cc1 | -1.3 |
| Cc1cc(C)n(C(=O)COc2c(C)cccc2C)n1 | -2.8 |
| CCc1ccc(-c2nc(CCl)cs2)cc1 | -1.7 |
| C=CCNCCCCOc1ccc(C)cc1[N+](=O)[O-] | -1.5 |
| CN(C)S(=O)(=O)c1ccc(C(=O)OCc2ccc(C#N)cc2)cc1 | -0.2 |
| C(=N\Nc1nc(N2CCOCC2)nc(N2CCOCC2)n1)/c1cccnc1 | 1.2 |
| CCOC(=O)c1cc2cc([N+](=O)[O-])cc(OC)c2oc1=O | 0 |
| CC(=O)c1c(C)[nH]c(C(=O)COC(=O)CCSc2ccccc2)c1C | 0.3 |

| SMILES | cellular ATP content (survival) [%] |
| --- | --- |
| COc1ccc(-c2csc(Nc3ccccc3)n2)cc1 | -1.2 |
| C=CC[C@@H]1Cc2c(Br)ccc(Br)c2[C@@H](CC=C)N1 | -0.9 |
| Cc1ccccc1OCc1nnc(SCC(=O)Nc2ccc3nc(SCC(=O)Nc4ccccc4)sc3c2)n1C | -0.5 |
| COc1cc(NC(=O)CN2c3cccc4cccc(c34)S2(=O)=O)cc(OC)c1OC | -1 |
| C=CCn1c(=O)c(C(=O)OCC)c(O)c2ccccc21 | -1.4 |
| CC(C)c1ccc(N2C(=O)CSC23C(=O)N2CCCc4cccc3c42)cc1 (centres undefined) | -0.3 |
| O=C1CCc2cc(S(=O)(=O)NC(Cc3ccccc3)C(=O)NC3CCCCC3)ccc2N1 (centres undefined) | 0 |
| Cc1ccc(CCNC(=O)C2CCN(C(=O)N(C)C)CC2)cc1 | -1.1 |
| CCOC(=O)CC1ON(C)C(=O)N1c1ccc(Cl)cc1Cl (centres undefined) | 0.4 |
| COc1cc(/C=N/Nc2nc(Nc3ccccc3)nc(N3CCCCC3)n2)ccc1OCC(=O)O | -1.5 |
| COCCN(C(=O)Cc1cccs1)C(C(=O)NC1CCCC1)c1ccc(OC)c(OC)c1 (centres undefined) | -1 |
| Cc1ccc(-c2nnc(CSc3nnc(COc4cccc5ccccc45)n3-c3ccccc3)o2)cc1 | 0.6 |
| CC(C)=CCN1CCN(Cc2ccc(C)s2)CC1CCO (centres undefined) | 0.8 |
| c1cnc2c(SCc3ccc(-c4nnco4)cc3)cccc2c1 | -0.4 |
| CC(=O)Nc1nc2ccc(NC(=O)c3ccco3)cc2s1 | -5.6 |
| O=C1OC(Cc2ccccn2)C(=O)C1=C1SCCS1 (centres undefined) | -2.9 |
| O=C(c1ccc(Cl)c(S(=O)(=O)N2CCCCCC2)c1)N1CCN(c2ccccc2O)CC1 | 0.3 |
| NS(=O)(=O)c1ccc(CCNC(=O)CN2CCN(c3cccc(Cl)c3)CC2)cc1 | -2.9 |
| Cn1c(N)c(C(=O)COC(=O)c2ccnc3ccccc23)c(=O)n(C)c1=O | -2.1 |
| O=C1CCCN1CCCN1C(=O)N[C@@H](Cc2ccccc2)C1=O | 2 |
| Cc1cc(C)cc(OCC(=O)NNC(=O)C2CCCO2)c1 (centres undefined) | -0.3 |
| CC1CCCC(NC(=O)COC(=O)Cc2ccsc2)C1C (centres undefined) | -1.7 |
| Cc1ccc(CSCc2nnc(SCC(=O)N3CCN(c4ccccc4)CC3)n2C)cc1 | 2 |
| N#Cc1ccccc1Cn1cc(/C=C/[N+](=O)[O-])c2ccccc21 | 4 |

| SMILES | cellular ATP content (survival) [%] |
| --- | --- |
| O=C(CCn1nnc2ccccc21)Nc1nnc(-c2ccccc2F)s1 | 0.6 |
| Cc1ccc(C)c(N2CCN(C(=O)COc3cc(=O)n(C)c4ccccc34)CC2)c1 | -0.1 |
| Cc1ccc(CNC(=O)C(=O)NCC2OCCN2C(=O)c2cccs2)cc1 (centres undefined) | -0.2 |
| CCN1C=C(Cc2ccc(OC)cc2)C2=C(C1)C(c1ccc(OC)cc1)C(C#N)=C(N)O2 (centres undefined) | -1.8 |
| O=C(N/N=C/c1ccc(OCC(=O)N2CCCCC2)cc1)c1ccccc1O | 2.1 |
| CCC1Sc2ccccc2N(CC(=O)NC2CCCC2)C1=O (centres undefined) | -1.6 |
| Cc1ccc(C(=O)N/C(=C\c2ccc(Br)cc2)c2nc(=S)[nH][nH]2)cc1 | -11.2 |
| COc1ccc(OC)c(NC(=O)C2CCC(CNc3c(N4CCC(C)CC4)c(=O)c3=O)CC2)c1 (centres undefined) | 1.6 |
| O=CN1CCN(C(=O)c2ccc([N+](=O)[O-])cc2)CC1 | 1.3 |
| COc1cccc(C(=O)CSc2nnc(CNS(C)(=O)=O)n2-c2ccc(C)cc2)c1 | 0.4 |
| COCc1ccc([C@@H]2C[C@H]3CN(Cc4ccccc4C)C(=O)[C@]34CCCN24)o1 | 6.6 |
| CCCOC(=O)CN1C(=O)c2ccccc2C1=O | -2.4 |
| Cc1ccc(S(=O)(=O)N(CC(=O)N/N=C/c2cccc(Cl)c2)c2cccc3cccnc23)cc1 | 4.7 |
| CCC(Sc1nc(N)cc(=O)[nH]1)C(=O)Nc1cc(C)on1 (centres undefined) | 1.6 |
| COc1ccc(NC(=O)c2ccccc2NC(=O)CSc2ccc(C)cc2)cc1 | 4 |
| Cc1ccc(C(=O)NNC2CC(=O)N(c3ccc4c(c3)OCCO4)C2=O)cc1 (centres undefined) | -0.8 |
| NC(N)=NC(N)=Nc1ccc(SC(F)(F)F)cc1 | 0.3 |
| COc1ccccc1-c1noc(CCC(=O)Nc2cc(C(F)(F)F)ccc2Cl)n1 | 1 |
| O=C(Nc1cccc(-c2cn3cccnc3n2)c1)Nc1ccccc1F | -0.8 |
| O=C(NNS(=O)(=O)c1ccccc1)c1ccc(S(=O)(=O)N2CCCCC2)cc1 | -2.8 |
| CSc1ccc(C(C(C(=O)c2cccs2)N2CCOCC2)N2CCOCC2)cc1 (centres undefined) | -1.7 |
| CCCn1c(=O)c2ccccc2n2c(SCC(=O)NCc3cccs3)nnc12 | 2.6 |
| COC(=O)C1=C(N)Oc2cc(C)n(Cc3cccnc3)c(=O)c2C1c1cc(OC)ccc1OC (centres undefined) | -3.1 |
| O=C(COc1ncnc2scc(-c3ccccc3)c12)NC1CCCc2ccccc21 (centres undefined) | -2.4 |

| SMILES | cellular ATP content (survival) [%] |
| --- | --- |
| O=c1ccccn1CCOc1ccccc1Cl | 0.2 |
| CCOC(=O)C1C(=O)C=C(c2ccc(Br)cc2)CC1c1ccco1 (centres undefined) | 0.2 |
| C[C@@H]1NC(=O)c2cc([N+](=O)[O-])cc(I)c2NCCCC[C@@H](C(N)=O)NC(=O)[C@H](CCC(=O)O)NC1=O | 6.5 |
| Cc1cc(C)n2nc(-c3ccsc3-n3c(C)ccc3C)cc2n1 | 6 |
| Cn1c(=NC(=O)C2CCN(S(=O)(=O)c3cccs3)CC2)sc2ccccc21 | -0.7 |
| COC(=O)COc1ccc(S(=O)(=O)N2CCc3ccccc3C2)cc1C | -0.7 |
| Cc1ccc(C(=O)/C=C/c2ccc(F)cc2)o1 | -13.2 |
| O=C(O)CCCn1cc(NC(=O)c2cc(F)c(F)cc2Cl)cn1 | -2.1 |
| COc1ccccc1CNC(=O)CCNC(=O)Cn1cnc2ccccc2c1=O | 0.7 |
| CC1(C)CC(=O)C2=C(C1)NC(=O)CC2c1cc2c(cc1Br)OCO2 (centres undefined) | -0.1 |
| O=C(N/N=C/c1ccncc1)NC1CCCCC1 | -0.5 |
| COc1cc(C(=O)Nc2cccc(-c3cn4cccnc4n3)c2)cc(OC)c1OC | -2 |
| O=C1c2ccccc2C(=O)C1C1=Nc2ccccc2NC(c2ccccc2)C1 (centres undefined) | 4.7 |
| Nc1ccc(Cc2nc3cc4ccccc4cc3[nH]2)cc1 | -1.5 |
| CCc1cccc(C)c1NC(=S)N(Cc1cccnc1)Cc1ccco1 | -2.7 |
| O=C(COc1ccc(Cl)cc1)N1CCN(C(=O)Cc2ccccc2)CC1 | 5.3 |
| CCOC(=O)N1CCN(C(=O)c2cnn3ccccc23)CC1 | 2.2 |
| O=C(N/N=C/c1cccc(Oc2ccccc2)c1)c1ccccc1Br | 0 |
| Cc1cccc(-n2cnc3cc(C(=O)N4CCc5ccccc54)ccc32)c1 | -2.1 |
| Cc1[nH]nc(Nc2ccc(O)cc2)c1[N+](=O)[O-] | -1.1 |
| O=C(/C=C/c1ccco1)OCn1nnc2ccccc2c1=O | -0.7 |
| Cc1cccc(-c2ncc(CN3CCN(CCC(C)C)C(CCO)C3)cn2)c1 (centres undefined) | 0.8 |
